Assay [1] deals with Cytochrome P450 1A2 (Homo sapiens) (UniProt P05177). The assay can be described thus: p450-cyp1a2 (AID 410; calls by dose curve; also: potency is read from the fitted curve at half-maximal effect). In short, it runs like this:
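20nM CYP1A2 with 100uM Luciferin-ME (at Km) in 100mM KPO4; compound preincubated 10 min, NADPH regeneration added, 60 min at room temperature. Luciferin quantified by luminescence after detection reagent; normalized to 57 uM furafylline.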

Assay [2] has as its target Glucocorticoid receptor (Homo sapiens) (UniProt P04150). Nature of the assay: GR-GFP Redistribution (AID 450;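 active = compounds whose dose series gives a full or clear partial fitted curve of increased nuclear translocation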; also: potency is read from the fitted curve at half-maximal effect). As to conditions: U2OS GR-GFP nuclear translocation, laser cytometry, 2 h.
Assay [3] shares this target. The assay can be described thus: GR-EFC Redistribution (AID 451; calls by dose curve; also: potency is read from the fitted curve at half-maximal effect). Particulars: CHO-K1 GR-EFC translocation, beta-gal luminescence, 2 h. The gist of the method:
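Translocation of GR-ED fusion to nuclear EA restores b-gal, read by luminescence after 1 h room-temperature detection. Engineered CHO-K1 biosensor cells, 1,000/well, exposed 2 h at 37 C to titrations up to 46 uM final.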

Assay [4] concerns the target Mitogen-activated protein kinase 10 (Mus musculus) (UniProt Q61831). Nature of the assay: JNK3 AlphaScreen Assay (AID 530; active = well fitted curve in either direction with a large enough effect, not every such curve was filed as active;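 also: kinase came from lysate of stimulated human HepG2 cells; signal reports phosphorylation of biotinylated GST-cJun 1-79 at Ser73 with 10 µM ATP; % is scaled to controls: 0 for no effect and ±100 for the full control effect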). In short, it runs like this: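 Compound titrations were preincubated 15 minutes at room temperature with substrate, antibody and pre-activated JNK3-containing HepG2 lysate. Reactions were started with 10 uM ATP and stopped with EDTA-containing bead buffer for AlphaScreen detection.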

For assay [5], the target named is 3',5'-cyclic-AMP phosphodiesterase 4B (Homo sapiens) (UniProt Q07343). The assay can be described thus: qHTS Assay for Inhibitors of PDE-IV (AID 607; active = well fitted activation curve with a large enough effect in the main read-out, with a control signal flat, not every such curve was filed as active; also: % of control where 0% means no effect). The gist of the method: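 The readout is membrane depolarisation from a cAMP-sensing CNG channel, detected with a potential dye at ex 535/em 590. Cells were HEK293-derived (endogenous PDE-IV) at 1000 cells/well, titrated up to 22.9 uM final.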
Sequence of 3',5'-cyclic-AMP phosphodiesterase 4B (Homo sapiens) (Q07343 whole entry, looked up): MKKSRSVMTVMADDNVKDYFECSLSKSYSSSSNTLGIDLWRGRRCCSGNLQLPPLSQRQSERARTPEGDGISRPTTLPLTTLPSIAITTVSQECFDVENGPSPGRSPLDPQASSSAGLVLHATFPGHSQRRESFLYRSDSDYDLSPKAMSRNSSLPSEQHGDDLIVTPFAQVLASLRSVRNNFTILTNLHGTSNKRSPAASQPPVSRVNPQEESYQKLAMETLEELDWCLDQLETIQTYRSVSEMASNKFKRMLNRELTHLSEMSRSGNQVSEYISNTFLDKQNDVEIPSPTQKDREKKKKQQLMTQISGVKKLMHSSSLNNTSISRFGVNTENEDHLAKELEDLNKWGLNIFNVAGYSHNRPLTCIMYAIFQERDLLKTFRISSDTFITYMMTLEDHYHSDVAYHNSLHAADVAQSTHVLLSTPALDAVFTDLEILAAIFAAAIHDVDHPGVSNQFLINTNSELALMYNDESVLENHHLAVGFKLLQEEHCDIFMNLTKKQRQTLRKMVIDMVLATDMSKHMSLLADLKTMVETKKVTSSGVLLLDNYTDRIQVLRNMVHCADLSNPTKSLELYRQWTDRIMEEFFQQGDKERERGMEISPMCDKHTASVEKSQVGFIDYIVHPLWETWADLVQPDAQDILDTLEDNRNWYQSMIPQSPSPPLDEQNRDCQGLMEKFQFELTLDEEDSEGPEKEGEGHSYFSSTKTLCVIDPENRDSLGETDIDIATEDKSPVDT

Assay [6] has as its target Cytochrome P450 2C9 (Homo sapiens) (UniProt P11712). Nature of the assay: qHTS Assay for Inhibitors and Substrates of Cytochrome P450 2C9 (AID 883). Also: % is scaled to controls: 0 for no effect and ±100 for the full control effect; nearly all actives have a fitted effect of over 60% in size. In short, it runs like this: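 Luminescent read-out of deoxyluciferin hydroxylation, normalized to 57uM sulphaphenazole (AC100). Reaction: 10nM enzyme, 100uM Luciferin-H (equal to KM), 25mM KPO4, 10 min compound preincubation, then 60 min with NADPH regeneration, both at 37C.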

Assay [7] concerns the target Cytochrome P450 3A4 (Homo sapiens) (UniProt P08684). Nature of the assay: qHTS Assay for Activators of Cytochrome P450 3A4 (AID 885). Also: nearly all actives have a fitted effect of over 65% in size. The gist of the method: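 Steps: enzyme/substrate mix dispensed; compound added, 10 min RT; NADPH regeneration solution added, 60 min RT; luciferin detection buffer stops reaction; 20 min later luminescence measured.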
Assay [8] addresses Cytochrome P450 2D6 (Homo sapiens) (UniProt P10635). The assay can be described thus: qHTS Assay for Inhibitors and Substrates of Cytochrome P450 2D6 (AID 891).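 Also: luciferin methyl ether substrate demethylated by CYP2D6 with NADPH regeneration; % is scaled to controls: 0 for no effect and ±100 for the full control effect; nearly all actives have a fitted effect of over 60% in size.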 The gist of the method: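 Human CYP2D6 (5 nM) with 30 uM Luciferin-ME EGE (at Km) in 100 mM KPO4, compound preincubated 10 min, then NADPH regeneration system for 60 min at room temperature. Luciferin read by luminescence; normalized to 1.43 uM quinidine.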

Assay [9] addresses Cytochrome P450 2C19 (Homo sapiens) (UniProt P33261). Nature of the assay: qHTS Assay for Inhibitors and Substrates of Cytochrome P450 2C19 (AID 899). Also: % is scaled to controls: 0 for no effect and ±100 for the full control effect; nearly all actives have a fitted effect of over 60% in size. The gist of the method: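 Luminescence readout of luciferin formed from 10uM Luciferin-H EGE (KM level) by 5 nM CYP2C19 in 50mM KPO4. 60 min NADPH-driven reaction at 37C after 10 min compound preincubation; data scaled to 57uM ketoconazole inhibition.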

Assay [10] concerns the target DNA dC->dU-editing enzyme APOBEC-3G (Homo sapiens) (UniProt Q9HC16). Nature of the assay: qHTS for inhibitors of Vif-A3G interactions: Validation (AID 588379). Also: 0% is about no effect. The gist of the method: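 HeLa cells stably expressing Vif and A3G-eYFP, 700 cells/well, incubated overnight at 37 deg C, then exposed to compound overnight at 37 deg C. Inhibition of Vif-mediated degradation read as increased yellow fluorescence (Ex 488/Em 500-530) by laser-scanning cytometry.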

Assay [11] addresses Catechol O-methyltransferase (Homo sapiens) (UniProt P21964). Nature of the assay: Confirmatory Screen for Target Class Profiling of Small Molecule Inhibitors of Methyltransferases (AID 1745852; calls by dose curve; as to activity change, negative = inhibition: % is scaled to controls: 0 for no effect and ±100 for the full control effect). As to conditions: MTase-Glo luminescence, SAH detection, recombinant enzyme; measured here: COMT max response; stronger effect = lower value.
The target of assay [12] is Guanidinoacetate N-methyltransferase (Homo sapiens) (UniProt Q14353). The assay is described as above. Particulars: activity change, negative = inhibition: at 57.3 µM (top of the series) unless noted.
Assay [13] addresses Nicotinamide N-methyltransferase (Homo sapiens) (UniProt P40261). Described as above. As to conditions: MTase-Glo luminescence, SAH detection, recombinant enzyme; measured here: NNMT max response; stronger effect = lower value.
Assay [14] has as its target Phenylethanolamine N-methyltransferase (Homo sapiens) (UniProt P11086). Described as above. Particulars: MTase-Glo luminescence, SAH detection, recombinant enzyme; measured here: PNMT max response; stronger effect = lower value.
The nature of assay [15]: NCATS anti-infectives library activity on HEK293 viability as a counter-qHTS vs the C. elegans viability qHTS (AID 1745854).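 Also: HEK293 cells exposed to compounds for 24 hr before the viability read; % is scaled to controls: 0 for no effect and ±100 for the full control effect.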 The gist of the method:
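HEK293 cells (1,500/well) exposed 24 hr at 37C to 1:5 titrations, up to 41.7 uM final; counter-screen to a C. elegans viability qHTS. Viability by CellTiter-Glo luminescence after 10 min at room temperature; digitonin as control.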

For assay [16], the target named is Glutathione peroxidase 1 (Homo sapiens) (UniProt P07203). Nature of the assay: Primary qHTS Assay for Inhibitors of Recombinant Selenoprotein Glutathione Peroxidase 1 (GPX1) (AID 1845191). Also: nearly all actives have a fitted effect of over 65% in size. In short, it runs like this: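 10 nM GPX1 + cpd, 30 min RT; start w/ 1 mM GSH, 0.5 mM cumene hydroperoxide, 0.5 mM NADPH, 100 nM GR, 0.01% BSA; buffer 50 mM Tris-HCl pH 7.5, 2 mM EDTA, 150 mM NaCl; Fl 340/450, 0 & 15 min.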
Sequence of Glutathione peroxidase 1 (Homo sapiens) (P07203 whole entry, looked up): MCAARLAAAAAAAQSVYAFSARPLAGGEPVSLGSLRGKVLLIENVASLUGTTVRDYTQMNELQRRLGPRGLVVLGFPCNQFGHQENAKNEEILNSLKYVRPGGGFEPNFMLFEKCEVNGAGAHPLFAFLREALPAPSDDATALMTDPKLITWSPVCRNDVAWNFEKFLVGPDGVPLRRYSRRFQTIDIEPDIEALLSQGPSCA

SMILES strings stand for the structures. Results filed as inconclusive are left out. Activity calls are given as the source filed them. Unless noted, calls follow the shape of the dose curve; as a rule, active = well fitted curve in the direction sought with a large enough effect; inconclusive = small, poorly fitted or top-dose-only effect, or another doubt; inactive = no such curve, though single readings can be large; an effect the other way counts as inactive or inconclusive.

Sequence of Nicotinamide N-methyltransferase (Homo sapiens) (P40261 whole entry, looked up): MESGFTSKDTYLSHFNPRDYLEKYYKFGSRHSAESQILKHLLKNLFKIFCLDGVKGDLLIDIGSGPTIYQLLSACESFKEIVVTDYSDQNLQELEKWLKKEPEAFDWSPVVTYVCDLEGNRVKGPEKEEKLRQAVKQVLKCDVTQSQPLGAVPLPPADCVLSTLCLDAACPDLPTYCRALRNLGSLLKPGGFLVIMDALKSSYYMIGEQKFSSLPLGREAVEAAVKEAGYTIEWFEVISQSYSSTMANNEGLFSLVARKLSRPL
Sequence of Glucocorticoid receptor (Homo sapiens) (P04150 whole entry, looked up): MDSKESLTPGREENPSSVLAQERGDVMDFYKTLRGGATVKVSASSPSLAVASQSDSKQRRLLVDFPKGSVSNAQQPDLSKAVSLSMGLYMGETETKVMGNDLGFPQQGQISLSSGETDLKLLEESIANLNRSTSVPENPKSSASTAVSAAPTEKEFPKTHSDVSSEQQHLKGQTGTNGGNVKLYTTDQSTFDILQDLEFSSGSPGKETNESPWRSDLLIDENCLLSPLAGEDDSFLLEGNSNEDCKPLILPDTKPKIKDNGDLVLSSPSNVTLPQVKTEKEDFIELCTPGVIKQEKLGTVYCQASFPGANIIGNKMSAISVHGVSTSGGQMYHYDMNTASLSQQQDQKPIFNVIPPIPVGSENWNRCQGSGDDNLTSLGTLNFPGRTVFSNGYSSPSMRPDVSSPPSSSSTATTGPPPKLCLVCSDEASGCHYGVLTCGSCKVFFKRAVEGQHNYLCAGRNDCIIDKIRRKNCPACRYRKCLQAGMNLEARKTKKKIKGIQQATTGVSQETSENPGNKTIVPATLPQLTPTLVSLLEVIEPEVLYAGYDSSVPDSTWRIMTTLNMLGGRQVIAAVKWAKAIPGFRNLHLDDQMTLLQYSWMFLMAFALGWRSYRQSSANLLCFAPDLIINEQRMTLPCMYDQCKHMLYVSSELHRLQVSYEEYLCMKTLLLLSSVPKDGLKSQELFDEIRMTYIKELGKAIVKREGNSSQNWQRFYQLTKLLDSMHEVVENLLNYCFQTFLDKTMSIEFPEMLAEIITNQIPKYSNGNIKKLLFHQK
Sequence of Catechol O-methyltransferase (Homo sapiens) (P21964 whole entry, looked up): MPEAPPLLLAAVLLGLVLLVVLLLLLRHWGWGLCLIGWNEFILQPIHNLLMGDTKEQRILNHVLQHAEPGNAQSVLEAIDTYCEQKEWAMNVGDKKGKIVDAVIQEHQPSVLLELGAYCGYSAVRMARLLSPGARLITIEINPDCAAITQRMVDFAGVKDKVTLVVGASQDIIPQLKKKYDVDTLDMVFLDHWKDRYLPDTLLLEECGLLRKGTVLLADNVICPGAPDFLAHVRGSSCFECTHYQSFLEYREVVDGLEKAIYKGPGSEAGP
Sequence of Phenylethanolamine N-methyltransferase (Homo sapiens) (P11086 whole entry, looked up): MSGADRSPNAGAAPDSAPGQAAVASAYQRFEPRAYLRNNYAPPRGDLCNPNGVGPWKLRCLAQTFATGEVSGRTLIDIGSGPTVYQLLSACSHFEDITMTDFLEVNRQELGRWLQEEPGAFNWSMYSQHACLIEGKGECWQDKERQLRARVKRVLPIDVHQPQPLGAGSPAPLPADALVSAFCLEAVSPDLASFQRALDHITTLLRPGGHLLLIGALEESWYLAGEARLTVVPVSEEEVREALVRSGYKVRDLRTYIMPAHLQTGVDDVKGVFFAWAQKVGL
Sequence of Cytochrome P450 3A4 (Homo sapiens) (P08684 whole entry, looked up): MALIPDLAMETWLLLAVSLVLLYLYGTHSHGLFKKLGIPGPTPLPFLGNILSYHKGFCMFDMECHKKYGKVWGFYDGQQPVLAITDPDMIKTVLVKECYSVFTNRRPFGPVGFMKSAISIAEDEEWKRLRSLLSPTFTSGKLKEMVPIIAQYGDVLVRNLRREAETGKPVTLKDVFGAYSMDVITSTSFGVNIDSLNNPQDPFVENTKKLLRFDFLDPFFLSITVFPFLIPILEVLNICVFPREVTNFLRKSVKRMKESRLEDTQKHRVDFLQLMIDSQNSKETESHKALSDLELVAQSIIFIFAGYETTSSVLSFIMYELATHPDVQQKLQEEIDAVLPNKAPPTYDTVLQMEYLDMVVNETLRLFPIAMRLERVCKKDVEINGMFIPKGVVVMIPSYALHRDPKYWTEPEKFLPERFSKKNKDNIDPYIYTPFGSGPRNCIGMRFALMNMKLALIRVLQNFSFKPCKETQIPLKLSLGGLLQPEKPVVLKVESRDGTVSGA
Sequence of Cytochrome P450 2C9 (Homo sapiens) (P11712 whole entry, looked up): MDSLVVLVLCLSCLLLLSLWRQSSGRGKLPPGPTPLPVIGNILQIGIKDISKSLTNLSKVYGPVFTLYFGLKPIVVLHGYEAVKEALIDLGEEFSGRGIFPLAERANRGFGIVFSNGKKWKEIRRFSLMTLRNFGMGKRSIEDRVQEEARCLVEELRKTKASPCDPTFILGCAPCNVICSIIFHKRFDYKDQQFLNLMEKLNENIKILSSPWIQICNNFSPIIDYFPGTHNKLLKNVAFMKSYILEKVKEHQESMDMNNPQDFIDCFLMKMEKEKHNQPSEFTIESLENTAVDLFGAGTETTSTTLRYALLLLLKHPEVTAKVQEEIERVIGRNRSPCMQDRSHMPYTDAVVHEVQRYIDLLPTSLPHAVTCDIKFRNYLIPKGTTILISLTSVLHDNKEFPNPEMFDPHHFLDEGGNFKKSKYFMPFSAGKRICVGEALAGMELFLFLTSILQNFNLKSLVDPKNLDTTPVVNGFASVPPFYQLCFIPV
Sequence of Cytochrome P450 1A2 (Homo sapiens) (P05177 whole entry, looked up): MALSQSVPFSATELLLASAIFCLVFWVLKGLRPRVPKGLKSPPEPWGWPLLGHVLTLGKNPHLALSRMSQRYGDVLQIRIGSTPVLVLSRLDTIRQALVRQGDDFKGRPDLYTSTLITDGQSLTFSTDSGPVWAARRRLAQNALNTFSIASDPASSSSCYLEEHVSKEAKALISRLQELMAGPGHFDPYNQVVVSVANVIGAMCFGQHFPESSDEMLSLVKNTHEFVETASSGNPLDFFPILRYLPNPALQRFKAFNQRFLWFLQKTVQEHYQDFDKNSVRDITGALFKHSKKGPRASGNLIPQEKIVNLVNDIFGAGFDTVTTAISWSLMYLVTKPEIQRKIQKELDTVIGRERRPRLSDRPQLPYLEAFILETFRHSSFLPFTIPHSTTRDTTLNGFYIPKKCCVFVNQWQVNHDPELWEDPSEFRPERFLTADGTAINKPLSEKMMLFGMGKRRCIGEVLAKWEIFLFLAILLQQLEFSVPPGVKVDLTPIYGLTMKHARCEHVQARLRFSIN
Sequence of DNA dC->dU-editing enzyme APOBEC-3G (Homo sapiens) (Q9HC16 whole entry, looked up): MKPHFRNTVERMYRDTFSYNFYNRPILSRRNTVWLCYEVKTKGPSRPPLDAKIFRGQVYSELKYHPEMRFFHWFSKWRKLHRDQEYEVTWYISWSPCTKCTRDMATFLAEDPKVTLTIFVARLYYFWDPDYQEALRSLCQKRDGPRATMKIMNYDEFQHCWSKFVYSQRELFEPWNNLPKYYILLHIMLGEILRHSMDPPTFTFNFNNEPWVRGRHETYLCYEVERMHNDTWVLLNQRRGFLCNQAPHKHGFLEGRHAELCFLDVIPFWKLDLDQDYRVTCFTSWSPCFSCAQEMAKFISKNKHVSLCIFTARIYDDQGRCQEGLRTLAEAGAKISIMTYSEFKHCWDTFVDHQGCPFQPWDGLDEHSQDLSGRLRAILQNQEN
Sequence of Cytochrome P450 2D6 (Homo sapiens) (P10635 whole entry, looked up): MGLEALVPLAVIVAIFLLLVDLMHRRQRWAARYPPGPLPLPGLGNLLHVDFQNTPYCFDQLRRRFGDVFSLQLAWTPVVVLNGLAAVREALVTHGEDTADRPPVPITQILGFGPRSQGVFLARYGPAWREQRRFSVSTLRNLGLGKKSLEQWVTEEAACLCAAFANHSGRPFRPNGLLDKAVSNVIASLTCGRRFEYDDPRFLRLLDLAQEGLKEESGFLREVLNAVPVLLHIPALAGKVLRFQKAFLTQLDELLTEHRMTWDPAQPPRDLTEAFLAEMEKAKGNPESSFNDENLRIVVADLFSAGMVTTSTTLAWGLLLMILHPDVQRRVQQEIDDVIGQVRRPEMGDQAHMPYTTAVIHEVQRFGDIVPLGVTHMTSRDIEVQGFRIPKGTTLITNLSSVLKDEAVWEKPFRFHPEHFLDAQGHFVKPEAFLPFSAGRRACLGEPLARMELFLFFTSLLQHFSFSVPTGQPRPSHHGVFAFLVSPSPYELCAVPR

In the case of `COc1ccc(-c2oc3ccc(C)cc3c(=O)c2O)cc1OC`, the Potency was 0.251 µM (active) in [1], > 46 µM (inactive) in assay [2] and > 46 µM (inactive) in assay [3]. Moreover, the Potency entry in [4], in assay [5], in assay [6], in assay [8] and in assay [9] was “inactive” throughout. The outcome in assay [7] and in assay [10] was “inactive” throughout. The activity in assay [11] was -1%; in assay [13] it was 1.6%; in assay [14], 4.32%. In [12], the activity change, negative = inhibition was 0%.
With `CC(C)=C1C/C=C(\C)CC/C=C(\C)CC1=O`, in assay [15], the Potency result was “inactive”.
Take `COc1ccc(C2CC(=O)c3cc(-c4nc(-c5cccc([N+](=O)[O-])c5)cs4)c(=O)n(-c4ccccc4N)c3C2)cc1` (stereo unspecified): the activity in assay [11] was -0.514%; in [13] it was -5.71%; in [14], -5.29%. For the same compound, in [12], the activity change, negative = inhibition was -4.17%. The Potency entry in assay [16] is “inactive”.
As for `CC(=O)N1CCC(C(=O)N(CCCN2CCC(Cc3ccc(C(N)=O)cc3)CC2)c2ccc(C)c(Cl)c2)CC1`, in assay [15], the Potency entry is “inactive”.
As to `CNC(=O)[C@@H](NC(=O)[C@H](CCCc1ccccc1)[C@H](C)N(O)C=O)C(C)(C)C`, the Potency entry in assay [15] is “inactive”.
Still for that read-out and setting: then `COC(=O)[C@H](CCSC)NC(=O)c1ccc(NC[C@@H](N)CS)cc1-c1ccccc1`, with “inactive”; and `CCOC(=O)c1c(C)sc(-c2c(-c3ccc(OC)c(F)c3)[nH]c3c2c(=O)[nH]c(=O)n3C)c1O`, with “inactive”; and `C=C1CCC2C(C)(CO)C(O)CCC2(C)C1C/C=C1\C=COC1=O` (stereo unspecified), with “inactive”.
The same measure, in the same setting: to `Cc1ccc(C(=O)NCCCCCC(=O)Nc2ccccc2N)cc1` belongs “inactive”.
